Measured values reported in PubChem BioAssay AID1706 (The Scripps Research Institute Molecular Screening Center, 2009).
Among all 290,000 compounds or so, about 400 (0.14%) were called active. No stated cut-off is given here; in the data, active means inhibition above about 12%; inactive means the rest. The entries come from a sample that favours actives as a whole.

Biological target: Replicase polyprotein 1ab (Severe acute respiratory syndrome coronavirus) (UniProt P0C6X7)
Assay: blockers of SARS 3CLpro peptide cleavage – biochemical, quenched FRET, primary screen (AID 1706)
Details: recombinant SARS-CoV 3CLpro, at 6 µM, stronger effect = higher value

Row | Structure (SMILES) | inhibition
1 | CN(CC(=O)Nc1cccc(F)c1)CC(=O)Nc1cccc([N+](=O)[O-])c1 | 0.23% (inactive)
2 | O=S(=O)(Nc1ccccc1)c1ccc(NS(=O)(=O)c2cccs2)cc1 | 2.66% (inactive)
3 | N#Cc1ncc(C(F)(F)F)cc1Oc1cccnc1 | 4% (inactive)
4 | COc1ccc(C(CCN(Cc2ccc(OC)c(OC)c2)C(=O)CCl)c2ccccc2)cc1 (stereo not drawn) | 34.5% (active)
5 | COc1cccc(CN(C)CC(O)COC(c2ccccc2)c2ccccc2C)c1 (stereo not drawn) | -1.74% (inactive)
6 | C=C(C)COc1ccc(-c2n[nH]c(C)c2-c2ccccc2OC)c(O)c1 | 11.1% (inactive)
7 | Cc1cc(C(=O)CCl)c(C)n1CC1COc2ccccc2O1 (stereo not drawn) | 6.71% (inactive)
8 | O=C(NCc1cccc(C(F)(F)F)c1)c1cccc(S(=O)(=O)N2CCN(Cc3ccccc3)CC2)c1 | 1.65% (inactive)
9 | Cc1cccc(C(=O)Nc2nnc(Cc3c[nH]c4ccccc34)s2)c1 | 13.4% (active)
10 | CCOC(=O)c1cc(C(=O)Nc2ccc(S(=O)(=O)Nc3ccc(OC)cc3)cc2)nn1C | -1.42% (inactive)
11 | CCOc1ccc(OCCSc2nc3ccccc3n2CC(=O)O)cc1 | 1.7% (inactive)
12 | CCCCNC(=O)N(O)C1N(/N=C/c2ccccc2O)C(=S)SC1(C)C (stereo not drawn) | 4.34% (inactive)
13 | COc1ccc(NC(C(=O)Nc2cccc(C(C)=O)c2)c2ccccc2)cc1 (stereo not drawn) | 1.08% (inactive)
14 | CC(=O)c1cc(C#N)c(N2CCCCC2)nc1C | 5.03% (inactive)
15 | O=c1cc(-c2ccccc2)nc(N2CCCCC2)[nH]1 | 3.63% (inactive)
16 | CC(C)(C)C1CCC(C(=O)NCC(c2cccs2)N2CCOCC2)CC1 (stereo not drawn) | 4.8% (inactive)
17 | Cc1cccc[n+]1CC(=O)c1ccccc1 | 3.16% (inactive)
18 | O=C(NCCCN1CCCCC1)C1CC(=O)N(CCc2ccccc2)C1 (stereo not drawn) | -1.63% (inactive)
19 | Cc1ccc(NS(=O)(=O)c2ccc3c(c2)oc(=O)n3C)c(C)c1 | 8.19% (inactive)
20 | CC(C)c1ccc(N(C(=O)c2ccco2)C(C(=O)NC2CCCC2)c2cccnc2)cc1 (stereo not drawn) | 50.8% (active)
21 | CC(C)c1ccccc1OCC(O)CN(CC(O)COc1cccc2ccccc12)C(C)C (stereo not drawn) | 3.86% (inactive)
22 | CC(=O)Nc1ccc(NC(=O)C2CCCN2S(=O)(=O)c2cccc(C(F)(F)F)c2)cc1 (stereo not drawn) | -4.86% (inactive)

Row | Structure (SMILES) | inhibition
23 | COC(=O)c1ccc(COC(=O)c2cnc(Cl)c(Cl)c2)cc1 | 7.32% (inactive)
24 | COc1ccccc1NC(=O)N1CCCC1C(=O)NCc1cccs1 (stereo not drawn) | -2.73% (inactive)
25 | O=C1CCCCN1CCCC(=O)N1CCCC(Nc2ccc(F)cc2)C1 (stereo not drawn) | -2.27% (inactive)
26 | Cc1cccc(-c2noc(CCC(=O)NC3CCCC3)n2)c1 | -2.1% (inactive)
27 | O=C(COc1ccc(S(=O)(=O)Nc2cccc(C(F)(F)F)c2)cc1)N1CCOCC1 | -1.24% (inactive)
28 | Cc1ccc(CS(=O)(=O)CCC(=O)NCc2ccc(F)cc2)cc1 | -1.28% (inactive)
29 | O=C(CN1C(=O)C2C3C=CC(C3)C2C1=O)NCC1COc2ccccc2O1 (stereo not drawn) | 2.22% (inactive)
30 | Cc1ccc(S(=O)(=O)N(CC(=O)NCc2ccco2)c2ccccc2C)cc1 | -1.63% (inactive)
31 | COc1cc(/C=C(\C#N)c2nc3ccccc3[nH]2)ccc1O | -3.33% (inactive)
32 | O=C(NCCc1ccc(Cl)cc1)c1cccc(N2CCCC2=O)c1 | 3.05% (inactive)
33 | CC(C)c1c(C(=O)N/N=C/c2ccc(-c3ccccc3)cc2)nnn1-c1nonc1N | 1.56% (inactive)
34 | CC(=O)N1CCCc2cc(S(=O)(=O)N3CCCC(C(=O)N4CCN(c5cccc(Cl)c5)CC4)C3)ccc21 (stereo not drawn) | -4.69% (inactive)
35 | Cc1ccnc(NS(=O)(=O)c2ccc(NC(=O)c3oc4ccccc4c3C)cc2)n1 | -4.86% (inactive)
36 | O=C(c1c(F)cccc1Cl)N1CCN(S(=O)(=O)c2ccc3c(c2)OCCCO3)CC1 | -1.16% (inactive)
37 | Cc1ccc(OCC(=O)Nc2cccc3c2CCCC3)cc1C | -0.37% (inactive)
38 | Oc1ccc2ccc3cccc[n+]3c2c1 | 3.63% (inactive)
39 | CC(Sc1nnc(CNC(=O)c2ccccc2F)n1C)C(=O)Nc1nccs1 (stereo not drawn) | -0.59% (inactive)
40 | CC1CCN(Cc2nc3c(c(=O)n(C)c(=O)n3C)n2CCc2ccccc2)CC1 | 0.08% (inactive)
41 | Cc1cc(C)nc(NS(=O)(=O)c2ccc(N/C=C\C(=O)c3cccs3)cc2)n1 | 6.43% (inactive)
42 | Cc1cccc(NS(=O)(=O)c2ccc(-c3cnc(C4CC4)o3)cc2)c1 | 11.2% (inactive)
43 | COC(=O)c1ccc2c(=O)n(CCN3CCOCC3)c(SCC(=O)Nc3cccc(OC)c3)nc2c1 | -4.67% (inactive)
44 | COc1cccc(Cn2cc(/C=N/NC(=O)c3cc(O)cc(O)c3)c3ccccc32)c1 | 6.16% (inactive)

Row | Structure (SMILES) | inhibition
45 | Cc1ccc(C)c(NC(=O)c2cc(-c3cc(C)cc(C)c3O)n[nH]2)c1 | 5.71% (inactive)
46 | CN(C(=O)CCNC(=O)Cn1ccc2ccccc2c1=O)c1ccc(Br)cc1 | 1.62% (inactive)
47 | CC(=O)c1cccc(NC(=S)N2CCCC2)c1 | 0.53% (inactive)
48 | CC(C)(C)c1ccccc1NC(=O)CN1C(=O)NC2(CCCC2)C1=O | 0.18% (inactive)
49 | O=C(NC1CCC(O)CC1)c1ccccc1OCc1ccc(F)cc1 (stereo not drawn) | 0.54% (inactive)
50 | CN1CCN(CC(=O)Nc2cccc([N+](=O)[O-])c2)CC1 | 15.7% (active)
51 | COc1ccc(/C=C2\SC(=O)N(CCC(=O)NCCCn3ccnc3)C2=O)cc1 | -3.79% (inactive)
52 | CCN(CC)S(=O)(=O)c1ccc(Cl)c(C(=O)NCCN2CCOCC2)c1 | -0.28% (inactive)
53 | CCN1CCN(C(=O)C2CCCN(S(=O)(=O)c3ccc(OC)c(OC)c3)C2)CC1 (stereo not drawn) | -7.47% (inactive)
54 | COc1ccc(CCNC(=O)/C(C#N)=C2\N=C(NC(=O)c3cccs3)c3ccccc32)cc1 | 1.64% (inactive)
55 | COCCNC(=O)C(c1ccc(C)o1)N(Cc1ccccc1)C(=O)Cn1nnc2ccccc21 (stereo not drawn) | 0.75% (inactive)
56 | CC(C)Nc1ccc(-n2nc3ccccc3[n+]2[O-])cc1 | -2.9% (inactive)
57 | COC(=O)C1=CN(c2ccc(F)c(F)c2)C=C(C(=O)OC)C1c1ccc([N+](=O)[O-])cc1 | 1.13% (inactive)
58 | COc1ccc(S(=O)(=O)c2c[nH]c(=S)[nH]c2=O)cc1Cl | -1.78% (inactive)
59 | CCCCNC(=O)N(O)C1N(/N=C/c2ccc(N(C)C)cc2)C(=S)SC1(C)C (stereo not drawn) | 77.3% (active)
60 | COc1ccc(C(=O)NCCSc2ccccc2C)cc1 | 6.37% (inactive)
61 | COc1ccc(Cl)cc1NS(=O)(=O)c1cccc(C(=O)NCC2CCCO2)c1 (stereo not drawn) | -1.42% (inactive)
62 | COc1ccc(C)cc1N(CC(=O)NC(C)c1ccccc1)S(C)(=O)=O (stereo not drawn) | -1.09% (inactive)
63 | O=C(NC1CCCC1)C(c1ccco1)N(C(=O)c1ccco1)c1ccc(F)cc1 (stereo not drawn) | -3.74% (inactive)
64 | CCN(CC(=O)NCC(=O)Nc1cccc(C)c1C)Cc1ccccc1 | -2.94% (inactive)
65 | CCOC(=O)c1ccc(-n2c(CCC(=O)O)ccc2-c2ccccc2)cc1 | 3.33% (inactive)
66 | CC(=O)c1cc(-c2ccccc2)[nH]c1N1CCCC1 | 57.1% (active)

Row | Structure (SMILES) | inhibition
67 | CCOC(=O)CN(Cc1ccc(OC)c(OC)c1)S(=O)(=O)c1ccc(OC)cc1 | 4.93% (inactive)
68 | CC(=O)N1CCSc2ccc(S(=O)(=O)N3CCC(C)CC3)cc21 | 0.66% (inactive)
69 | CC(C)NC(=O)COCc1cc(-c2ccc3c(c2)OCO3)on1 | 3.95% (inactive)
70 | Cc1cc(CNCc2c(C(=O)N(C)Cc3ccccc3)nc3ccccn23)nn1C | -0.39% (inactive)
71 | O=C1CCC(=O)N(c2ccccc2)N1 | 2.8% (inactive)
72 | COc1ccc(C(CNC(=O)c2cc3c(s2)CCCC3)N2CCOCC2)cc1 (stereo not drawn) | 0.58% (inactive)
73 | Cc1nn(C)c(C)c1C(C)NC(=O)c1ccc(OC2CCN(Cc3ccccn3)CC2)cc1 (stereo not drawn) | 3.56% (inactive)
74 | CS(=O)(=O)N(CC(=O)N1CCOCC1)c1cccc(Cl)c1Cl | 10.7% (inactive)
75 | CN1CN(C)c2ccc([N+](=O)[O-])c3cccc1c23 | 2.09% (inactive)
76 | CC(C)(C)C(=O)NC1CC2CCCC(C1)N2C(=O)Nc1ccccc1F (stereo not drawn) | -4.3% (inactive)
77 | COc1cccc(C(=O)NC(=O)Nc2nc(C)cc(C(F)(F)F)n2)c1 | -0.93% (inactive)
78 | CCOC(=O)c1cccc(NC(=O)C2CCN(c3ncnc4c3nc3n4CCCCC3)CC2)c1 | 6.86% (inactive)
79 | O=C(Nc1ccc(S(=O)(=O)NCC2CCCO2)cc1)c1ccc(F)cc1 (stereo not drawn) | -0.56% (inactive)
80 | CC(c1cccnc1)N(CCN(C)C)C(=O)Nc1ccc(Cl)c(Cl)c1 (stereo not drawn) | 2.29% (inactive)
81 | Cc1noc(NS(=O)(=O)c2ccc(NC(=O)c3oc4ccc(F)cc4c3C)cc2)c1C | 9.19% (inactive)
82 | Cc1ccc(-c2nc(-c3cccnc3)sc2CC(=O)Nc2ccc(C)c(Cl)c2)cc1 | -0.63% (inactive)
83 | CCOc1ccc(OCc2cccc(C(=O)N(CC)CC)c2)cc1 | -3.35% (inactive)
84 | COc1ccc(/C=C(\C#N)c2c[nH]c3ccccc23)cc1 | 14.6% (active)
85 | Cn1nc(-c2ccc(N3CCOCC3)c(NC(=O)c3ccccc3)c2)c2ccccc2c1=O | -4% (inactive)
86 | COC(=O)COc1cccc2c(=O)n(CC(=O)NCc3ccccc3)ccc12 | 12.8% (active)
87 | CC(C)CCN1CCN(Cc2cn[nH]c2C2CCCCC2)CC1CCO (stereo not drawn) | 1.66% (inactive)
88 | CCC(=O)c1cn(CCOc2ccccc2OC)c2ccccc12 | 1.13% (inactive)
